Source: PubChem BioAssay (NCATS)
Records with an inconclusive call do not appear. Activity calls are given as the source filed them. The call rests on the fitted dose curve; in most records, active means well fitted inhibition curve with a large enough effect; inconclusive means small, poorly fitted or top-dose-only effect; inactive means flat fitted curve, though single readings scatter.

Experiments:
Assay in all cases: qHTS profiling for inhibitors of Plasmodium falciparum proliferation (AID 504749); further: nearly all actives have a fitted effect of over 60% in size
[1] = test system: Dd2; settings: P. falciparum in erythrocytes, SYBR Green DNA, 72 h; series mostly up to 28.7 µM
Outline: (§1)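 Three-day growth assay of blood-stage parasites in erythrocytes (0.3% parasitemia, 2.5% hematocrit) at 37 C, 5% CO2, quantified by SYBR Green DNA staining after overnight detergent lysis.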

[2] = test system: GB4; settings: P. falciparum in erythrocytes, SYBR Green DNA, 72 h; series mostly up to 28.7 µM
Outline: as §1

[3] = test system: JCK; settings: P. falciparum in erythrocytes, SYBR Green DNA, 72 h; series mostly up to 28.7 µM
Outline: as §1

[4] = test system: P93_24; settings: P. falciparum in erythrocytes, SYBR Green DNA, 72 h; series mostly up to 28.7 µM
Outline: as §1

[5] = test system: P94_40; settings: P. falciparum in erythrocytes, SYBR Green DNA, 72 h
Outline: as §1

[6] = test system: PAD; settings: P. falciparum in erythrocytes, SYBR Green DNA, 72 h; series mostly up to 28.7 µM
Outline: as §1

[7] = test system: PC49; settings: P. falciparum in erythrocytes, SYBR Green DNA, 72 h; series mostly up to 28.7 µM
Outline: as §1

[8] = test system: TAB165; settings: P. falciparum in erythrocytes, SYBR Green DNA, 72 h; series mostly up to 28.7 µM
Outline: as §1

[9] = test system: W2; settings: P. falciparum in erythrocytes, SYBR Green DNA, 72 h; series mostly up to 28.7 µM
Outline: as §1

[10] = test system: DIV30; settings: P. falciparum in erythrocytes, SYBR Green DNA, 72 h; series mostly up to 28.7 µM
Outline: as §1

[11] = test system: ECU; settings: P. falciparum in erythrocytes, SYBR Green DNA, 72 h; series mostly up to 28.7 µM
Outline: as §1

[12] = test system: FAB9; settings: P. falciparum in erythrocytes, SYBR Green DNA, 72 h; series mostly up to 28.7 µM
Outline: as §1

[13] = test system: HB3; settings: P. falciparum in erythrocytes, SYBR Green DNA, 72 h; series mostly up to 28.7 µM
Outline: as §1

[14] = test system: ICS; settings: P. falciparum in erythrocytes, SYBR Green DNA, 72 h; series mostly up to 28.7 µM
Outline: as §1

[15] = test system: N140; settings: P. falciparum in erythrocytes, SYBR Green DNA, 72 h; series mostly up to 28.7 µM
Outline: as §1

[16] = test system: PC15; settings: P. falciparum in erythrocytes, SYBR Green DNA, 72 h; series mostly up to 28.7 µM
Outline: as §1

[17] = test system: PC26; settings: P. falciparum in erythrocytes, SYBR Green DNA, 72 h; series mostly up to 28.7 µM
Outline: as §1

[18] = test system: SC27B; settings: P. falciparum in erythrocytes, SYBR Green DNA, 72 h; series mostly up to 28.7 µM
Outline: as §1

[19] = test system: TAB109; settings: P. falciparum in erythrocytes, SYBR Green DNA, 72 h; series mostly up to 28.7 µM
Outline: as §1

[20] = test system: TAB113; settings: P. falciparum in erythrocytes, SYBR Green DNA, 72 h; series mostly up to 28.7 µM
Outline: as §1

Measured: Potency
Potency means the concentration at half of the fitted maximal effect.

COC1C(OC(=O)/C=C/C=C/C=C/C=C/C(=O)O)CCC2(CO2)C1C1(C)OC1CC=C(C)C (configuration not stated)
active: [1] 0.0398 µM | [2] 1.69 µM | [4] 0.0251 µM | [5] 0.0251 µM | [6] 1.41 µM | [8] 0.0316 µM | [9] 0.0107 µM
inactive: [3] | [7]

C=CCNC1=C2C[C@@H](C)C[C@H](OC)[C@H](O)[C@@H](C)/C=C(\C)[C@H](OC(N)=O)[C@@H](OC)/C=C\C=C(/C)C(=O)NC(=CC1=O)C2=O
active: [10] 1.69 µM | [11] 1 µM | [12] 11.2 µM | [2] 1.51 µM | [13] 2 µM | [14] 0.708 µM | [3] 12.6 µM | [15] 0.891 µM | [4] 1.26 µM | [5] 0.794 µM | [6] 2 µM | [16] 2 µM | [17] 1.51 µM | [7] 6.31 µM | [18] 1.78 µM | [19] 2 µM | [20] 1.78 µM | [8] 1.41 µM | [9] 1.2 µM

CCCOc1ccc2nc(NC(=O)OC)sc2c1
not listed: [5]
inactive: all other assays above
